We go through 89 compounds from PubChem BioAssay AID743279 (National Center for Advancing Translational Sciences (NCATS), 2014).

Out of some 360,000 compounds screened, about 17,000 (4.7%) were called active. Inconclusive results (about 5%) are left out. This is one part of a sample in which actives are shown more often than they occur. Values without a mark were called inactive. Rule as the data show it: active = activity change below about -50%; inconclusive = mostly about -30% to -49%; inactive = weaker than that.
% is scaled to controls: 0 for no effect and ±100 for the full control effect.

A short description of this experiment: qHTS for Inhibitors of Inflammasome Signaling: IL-1-beta AlphaLISA Primary Screen. The settings on record: THP-1 LPS/ATP IL-1B secretion, 16 h; at 57.5 µM, active compounds read low. In short, it runs like this: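 THP-1 cells pretreated 1 hr with compounds (up to 57.5 uM final), then stimulated with LPS (250 ng/mL final) plus ATP (1.25 mM final); secreted IL-1B measured by AlphaLISA after 16 hr, decreased signal indicating inhibition.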
Regarding `COCC(=O)Nc1c(C(=O)N2CCCC2)oc2ccccc12`, the activity change is -21%.
Consider `COCCCNc1ccn2nc(-c3ccc(CC(C)C)cc3)cc2n1`, for which the activity change was 47%.
Turning to `CCOC(=O)N1CCN(C(=O)C2CC(c3ccc(F)cc3)=NO2)CC1` (centres undefined), the activity change is -3.7%.
For the compound `CC(C)C(=O)NC(NC(=S)NC1CCS(=O)(=O)C1)C(Cl)(Cl)Cl` (centres undefined), the activity change is 15.4%.
The result for `CC1(C(=O)Nc2ccc3c(c2)OCCO3)CCN1C(=O)Cc1cc(F)ccc1F` (centres undefined) reads -2.62%; that for `O=C(Nc1nc(-c2ccco2)c(-c2ccco2)s1)c1ccco1`, -77.4% (active); that for `C[C@H]1CN([C@@H](C)CO)C(=O)CCCn2cc(nn2)CO[C@@H]1CN(C)S(=O)(=O)c1ccc(-c2ccccc2)cc1`, 0%.
Turning to `O=C(O)c1ccccc1N=N/C(=N/Nc1cc(S(=O)(=O)O)ccc1O)c1ccccc1`, the activity change is -57.4% (active).
Take `O=C1c2ccccc2C(c2nc3ccccc3[nH]2)N1c1ccccc1` (centres undefined): the activity change was 81%.
On to `CC(C)(C)C(=O)c1c(N)[nH]c(C(=O)c2ccccc2)c1-c1ccc(F)cc1`, for which the activity change is 19.8%.
Turning to `COc1ccc(S(=O)(=O)N(C)C)cc1NC(=O)COC(=O)c1n[nH]c2ccccc12`, the activity change is -8.2%.
With `Cc1ccc(S(=O)(=O)N(C)c2nc3ccccc3n3c(C(C)C)nnc23)cc1` the figure was 9.42%; with `O=C1C(=O)N(c2ccccc2)C(c2ccccc2)C1c1ccccc1` (centres undefined), 5.18%.
On to `O=S1(=O)CCOC[C@H](Cc2ccccc2)N1Cc1ccccc1Br`, for which the activity change is -7.15%.
On to `CCCCc1c(-c2ccc(Cl)cc2)ncn1CCc1ccccc1OC`, for which the activity change is -109% (active).
In the case of `CCC(C)NCCOCCOc1ccc(Br)cc1C` (centres undefined), the activity change is -17.9%.
Turning to `O=C1/C(=C\c2cccnc2)CN(Cc2ccccc2)C/C1=C\c1cccnc1`, the activity change is -107% (active).
The result for `COc1cc(/C=C(/NC(=O)c2ccc(Cl)cc2Cl)C(=O)O)cc(OC)c1OC` reads 2.22%; that for `O=C(CCN1CCCCC1)Nc1ccc(F)c(F)c1`, -0.386%; that for `CC(=O)Nc1ccc(Nc2c3ccccc3nc3ccccc23)cc1`, -98.2% (active).
Turning to `COc1ccc(C(=O)NC2CCN(C(=O)Nc3ccc(F)cc3)CC2)cc1`, the activity change is 17.5%.
On to `CC(=O)Nc1ccc(S(=O)(=O)NC(C)C(=O)OCCOc2ccc(F)cc2)cc1` (centres undefined), for which the activity change is -84.9% (active).
The result for `Nc1cccc(OCCCCCOc2cccc(N)c2)c1` reads -27.6%; that for `O=C(NC1CCCCC1)C1CCC(CNS(=O)(=O)c2ccccc2)CC1` (centres undefined), -6.12%.
As to `O=C(NCC(O)c1nc2ccccc2[nH]1)c1ccc(Br)cc1` (centres undefined), the activity change is 1.41%.
With `C=CCOc1ccc(/C=N/NC(=O)C(C)Sc2ccccn2)cc1OCC` (centres undefined) the figure was -1.69%.
With `c1ccc2c(c1)CSc1sccc1C2=C1CCNCC1` the figure was -57.8% (active); with `COc1ccc(/C=C2\SC(=S)N(CCCC(=O)NC3CCCC3)C2=O)cc1OC`, 7.66%; with `CN(c1ccccc1)S(=O)(=O)c1cccc(NC(=O)Cc2ccc(Cl)cc2)c1`, -55.5% (active).
Take `COc1ccc2c(c1)O/C(=C\c1ccccc1O)C2=O`: the activity change was 45.7%.
The result for `O=c1[nH]cnc2c1c(-c1ccccc1)cn2-c1ccc(F)cc1` reads -91.8% (active); that for `CC(C)(C)OC(=O)N1CCC(NC(=O)c2[nH]cnc2C(=O)N[C@@H](Cc2ccccc2)C(=O)OCc2ccccc2)CC1`, -58% (active).
For the compound `O=C(CN1CCCCCC1)NCCN1C(=O)S/C(=C\c2ccccc2Cl)C1=O`, the activity change is -15.4%.
With `O=c1[nH]c2ccccc2n1C1CCN(CCOc2ccccc2)CC1`, the activity change was -51.9% (active).
Consider `CN(C(=O)c1cccc(NC(=O)Cc2cccc(NC(=O)C3CCCN(C(=O)C4CC4)C3)c2)c1)C1CCC1` (centres undefined), for which the activity change is 0%.
As for `COc1ccc(NS(=O)(=O)c2ccc(C)c(C(=O)NCC(c3cccs3)N3CCOCC3)c2)cc1` (centres undefined), the activity change is 2.47%.
Regarding `COc1cc(C(=O)OCCCN2CCOCC2)cc(OC)c1OC`, the activity change is -2.32%.
With `O=C(CSc1nc2nccnc2c(=O)n1Cc1cccs1)Nc1ccccc1F` the figure was 2.93%; with `Cc1ccccc1S(=O)(=O)NC(=O)C1(C)CCN1C(=O)Cc1ccc(Cl)cc1Cl` (centres undefined), -18.4%.
Consider `Cc1ccc2nc(SCC(=O)N3CC(C)OC(C)C3)nc(=O)n2c1` (centres undefined), for which the activity change was 13.3%.
As to `CCC(CO)Oc1cc(NC(=O)c2ccc(Cl)cc2)c2ncn(C(C)C)c2c1` (centres undefined), the activity change was -3.64%.
For the compound `Cc1nc2nc(C)c(CCC(=O)N3CCN(c4ccccc4)CC3)c(C)n2n1`, the activity change is -17.6%.
The result for `COc1ccc(C2CC(c3cccs3)=Nc3ccccc3S2)cc1OC` (centres undefined) reads -56.2% (active); that for `COc1ccc(C2(O)C(=O)Nc3ccccc32)cc1` (centres undefined), 16%.
Take `CCC(C(=O)NC1CCCC1)N(C(=O)c1snc(C(N)=O)c1N)c1ccc2c(c1)OCCO2` (centres undefined): the activity change was -12.2%.
`CCCC/C(C)=N/NC(=O)NC1CCCCC1`: the activity change was 14.3%.
In the case of `COCCNC(=O)c1cc2c(Br)ccc(Br)c2nc1N`, the activity change is -2.49%.
For `COc1ccc(CNC(=O)CN2C(=O)NC3(CCCc4sccc43)C2=O)cc1` (centres undefined), the activity change is 8.42%.
The result for `C#CCOCCOCCOCCNc1nc(N2CCN(C(=O)Cn3cc(CCO)nn3)CC2)nc(N2CCN(C(=O)Cn3cc(CCCN=C(N)N)nn3)CC2)n1` reads 12.6%; that for `COc1cc(/C=C/CNC[C@H]2O[C@@H](n3cnc(C(N)=O)n3)[C@H](O)[C@@H]2O)ccc1O`, -17.5%; that for `COc1cc(/C=C2/C(=O)NN(c3cccc(Cl)c3)C2=O)cc(Br)c1O`, -15.3%.
`O=S(=O)(Nc1cc(Cl)ccc1N1CCOCC1)c1ccccc1Cl`: the activity change is -27.8%.
Turning to `CC(C)c1cc(C(=O)N/N=C/C(Br)=C/c2ccccc2)n[nH]1`, the activity change is -78.1% (active).
In the case of `CCc1ccc(OCC2c3cc(OC)c(OC)cc3CCN2C(C)=O)cc1` (centres undefined), the activity change was -10.3%.
For the compound `Cc1cc(Br)ccc1NC(=O)c1sc2ncn(CC(=O)N3CCN(c4ccccn4)CC3)c(=O)c2c1C`, the activity change is 28.3%.
On to `OCCC#Cc1ccc(N2C(c3ccsc3)=Cc3ccc(F)cc3C2c2c[nH]c3ccccc23)cc1` (centres undefined), for which the activity change is -15.9%.
As for `Cc1cc(C)n2c(Nc3c(C)cccc3C)c(CCc3ccccc3)nc2n1`, the activity change is 0%.
On to `COC(=O)C[C@@H]1C=C[C@@H](NS(=O)(=O)c2cccc(OC)c2)[C@@H](CO)O1`, for which the activity change was -5.98%.
On to `Cc1ccccc1NC(=O)Cc1nc(COC(=O)C(C)(C)Oc2ccc(Cl)cc2)cs1`, for which the activity change was 17%.
For the compound `C#Cc1ccc(NC(=O)C2(C)CCN2C(=O)Cc2ccc(-c3ccccc3)cc2)cc1` (centres undefined), the activity change was -2.2%.
As for `Cc1ccc(NC(=O)CCCNC(=O)c2ccc(Cl)cc2)cc1S(=O)(=O)N1CCCCC1`, the activity change is -6.38%.
For the compound `N#Cc1ccc(OCC(=O)Nc2nc(-c3ccccn3)cs2)cc1`, the activity change is 69.5%.
Turning to `CN(C)CCOC1c2ccccc2-c2ccccc21`, the activity change was -24.9%.
Consider `CC(=NNC(N)=O)C1CC2CCC1CC2` (centres undefined), for which the activity change is -5.84%.
On to `CCN(C[C@H]1N[C@@](Cc2ccccc2)(C(=O)OC)[C@H]2C(=O)N(Cc3ccccc3)C(=O)[C@@H]12)C(=O)c1ccc(C)cc1`, for which the activity change was -54.1% (active).
Turning to `O=C(CC1NCCc2ccccc21)Nc1cccc(Cl)c1` (centres undefined), the activity change was -29.8%.
`CCNC(=O)COC(=O)/C=C/c1c(C)nn(Cc2cccc(OC)c2)c1Cl`: the activity change was -4.38%.
For `CCN(CC)c1ncnc2c1ncn2[C@H]1CN(Cc2cccs2)C[C@@H](CO)O1`, the activity change was -12%.
`COc1ccc(CC2c3cc(OC)c(OC)cc3CC[N+]2(C)CCC(=O)OCCCCCOC(=O)CC[N+]2(C)CCc3cc(OC)c(OC)cc3C2Cc2ccc(OC)c(OC)c2)cc1OC` (centres undefined): the activity change was -63.5% (active).
Turning to `FC(F)(F)c1cccc(N/N=C/c2ccccc2)c1`, the activity change is -1.73%.
Turning to `CCN1C(=O)CS/C1=N\c1nccs1`, the activity change was -5.9%.
As to `S=C(Nc1ccc(Cl)cc1Cl)N1CCCC1`, the activity change was -2.45%.
In the case of `O=C(NCc1cccc(C(F)(F)F)c1)c1cccc(S(=O)(=O)N2CCN(Cc3ccccc3)CC2)c1`, the activity change was 0%.
As to `CC(C)Oc1ccc(Oc2ccc(C(F)(F)F)cn2)cc1`, the activity change is -23.6%.
With `CCCc1ccc(-c2csc(NC(=O)Cc3cccs3)n2)cc1`, the activity change was 8.64%.
`COc1cccc(C(=O)Nc2ccc(N3CCN(C(=O)c4ccco4)CC3)cc2)c1`: the activity change was -73.8% (active).
The result for `Nc1cc(=O)n(Cc2ccccc2)c(=O)n1Cc1ccccc1` reads -0.791%; that for `COc1cccc(NC(=O)Nc2ccc(F)cc2)c1`, -27.3%.
With `COC(=O)N(C)C[C@@H]1OCc2cnnn2CCCC(=O)N([C@@H](C)CO)C[C@@H]1C`, the activity change is 1.38%.
For `Cc1cc2c3ccccc3[nH]c(=O)n2n1`, the activity change was -25.1%.
In the case of `S=C(NN=C1CCN(Cc2ccccc2)CC1)NC1CCCCC1`, the activity change is 0%.
`Cc1ccc(OCC(O)CN2CCN(CC(O)COc3ccc(C)cc3Cl)CC2)c(Cl)c1` (centres undefined): the activity change was 4.54%.
For `Oc1cc2c(cc1O)CN(C(=S)NCCc1ccc(Cl)cc1)CCC2`, the activity change was -66.9% (active).
Turning to `O=C(O)Cc1ccc(NC(=O)Nc2cccc3ccccc23)cc1`, the activity change is 11.3%.
With `CCOc1ccc(S(=O)(=O)N2CCN(C(=S)NCC3CCCO3)CC2)cc1` (centres undefined) the figure was 8.09%.
Regarding `COC(=O)c1ccc2nc(-c3ccc(Cl)cc3)c(Cc3cccc(F)c3)n2c1`, the activity change is 58.6%.
Take `COc1ccc(NC(=O)C2Cc3c(-c4ccc5c(c4)OCO5)ccnc3O2)cn1` (centres undefined): the activity change was 22.6%.
Take `CCCCCC1CCC(c2nnc(SCC(C)=O)o2)CC1` (centres undefined): the activity change is 0.218%.
As to `Cc1ccc(N2C(=O)SC(N(CC(=O)O)c3ccc(C)cc3)C2=O)cc1` (centres undefined), the activity change was 18.1%.
